Results published in PubChem BioAssay (Tox21).
Values joined by “and” are separate entries in the source; they are usually repeats but may differ in a detail not shown here. Equal values may be shown once. Records with an inconclusive call do not appear. Values without a mark were called inactive. Active and inactive are the calls of the source. Calls follow the shape of the dose curve; as a rule, active = well fitted curve in the direction sought with a large enough effect in the repeat runs; inconclusive = weak or mixed curves; inactive = no such curve, though single readings can be large; an effect the other way counts as inactive or inconclusive.

System: not listed separately
Test: qHTS assay to identify small molecule antagonists of the constitutive androstane receptor (CAR) signaling pathway - cell viability counter screen (AID 1224837); also: nearly all actives have a fitted effect of over 45% in size
Conditions: HepG2-CYP2B6-hCAR viability, CellTiter-Fluor, 23 h, co-treated with 50 nM CITCO; series mostly up to 92.4 µM; activity change, negative = cytotoxicity: at the top concentration
Outline: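 Counter screen run in HepG2-CYP2B6-hCAR cells: 4 hr settle, compound titration (15 concentrations) with 50 nM CITCO, 23 hr at 37 C/5% CO2, CellTiter-Fluor fluorescence.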
% is scaled to controls: 0 for no effect and ±100 for the full control effect; potency is read from the fitted curve at half-maximal effect.

Structure (SMILES) | activity change, negative = cytotoxicity | Potency
CC1=CC=C(C(C)C)CC1 | 0.656% | 
CCC(C)O (stereo not given) | -0.763% | 
C=C1C(=C/C=C2\CCC[C@]3(C)[C@@H]([C@H](C)/C=C/[C@@H](O)C4CC4)CC[C@@H]23)C[C@@H](O)C[C@@H]1O | -10.8% [at 42.5 µM] | 
COC(=O)c1ccc(I)cc1S(=O)(=O)NC(=O)Nc1nc(C)nc(OC)n1 | 1.84% | 
Brc1c2ccccc2cc2ccccc12 | 2.53% | 
CC(=O)NO | 3.09% [at 42.5 µM] | 
CCCC(=O)Nc1ccc(O)c(C(C)=O)c1 | -1.63% [at 42.5 µM] | 
CCCCC(=O)OCC(=O)[C@H]1[C@H](C)C[C@H]2[C@@H]3C[C@H](F)C4=CC(=O)C=C[C@]4(C)[C@@]3(F)[C@@H](O)C[C@@]21C | 7.11% [at 42.5 µM] | 
Brc1c2ccccc2c(Br)c2ccccc12 | 6.42% [at 8.39 µM] | 
CC1(c2ccccc2)OC(C(=O)O)=CC1=O (stereo not given) | -1.17% [at 42.5 µM] | 
CN(C)c1ccc(/C=C/c2ccc([N+](=O)[O-])cc2)cc1 | 11.7% [at 8.39 µM] | 
Cc1cccc(Nc2ccccc2)c1 | 0.578% | 
CCCn1cnc2c1c(=O)n(CCCCC(C)=O)c(=O)n2C | -5.72% [at 42.5 µM] | 
CCCCCCc1ccc(-c2ccc(C#N)cc2)cc1 | 1.78% | 
C#Cc1cccc(Nc2ncnc3cc(OCCOC)c(OCCOC)cc23)c1 | -19.5% [at 42.5 µM] | 
NCCCN1CCOCC1 | 0.785% | 
C#CCN(C)CCCOc1ccc(Cl)cc1Cl | 7.92% [at 42.5 µM] | 
CCCCCCCCCCCCN1CCCCCC1=O | 0.125% | 
COc1cc(Cl)ccc1Oc1ccc(Cl)cc1Cl | -1.4% | 
C=CC(=O)OCCOCCOCCOCCOC(=O)C=C |  | 48.8 µM (active) and 54 µM (active)
Nc1ncn([C@H]2C[C@H](O)[C@@H](CO)O2)c(=O)n1 | -14.1% [at 42.5 µM] | 
CCCCC(CC)COC(=O)CCCCCCCCC(=O)OCC(CC)CCCC (stereo not given) | 2.2% | 
CCN(CC)c1ccc2c(-c3ccccc3C(=O)O)c3ccc(=[N+](CC)CC)cc-3oc2c1 |  | 7.7 µM (active)
CCCCCCOC(=O)NC(=N)c1ccc(NCc2nc3cc(C(=O)N(CCC(=O)OCC)c4ccccn4)ccc3n2C)cc1 | -2.59% [at 42.5 µM] | 

Target: Nuclear receptor subfamily 1 group I member 3 (Homo sapiens) (UniProt Q14994)
Sequence (Q14994 whole entry, looked up): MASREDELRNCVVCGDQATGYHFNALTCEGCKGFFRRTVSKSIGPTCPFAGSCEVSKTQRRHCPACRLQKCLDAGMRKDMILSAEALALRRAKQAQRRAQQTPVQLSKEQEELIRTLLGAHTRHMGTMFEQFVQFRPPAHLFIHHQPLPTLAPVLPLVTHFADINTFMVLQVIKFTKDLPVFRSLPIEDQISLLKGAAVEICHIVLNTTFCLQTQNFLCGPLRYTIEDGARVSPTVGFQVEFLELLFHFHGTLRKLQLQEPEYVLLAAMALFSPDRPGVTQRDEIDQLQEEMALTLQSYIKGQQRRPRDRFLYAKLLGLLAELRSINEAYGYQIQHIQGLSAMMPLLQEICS
Test: qHTS assay to identify small molecule antagonists of the constitutive androstane receptor (CAR) signaling pathway (AID 1224838);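 also: HepG2 cells stably expressing hCAR with CYP2B6 luciferase reporter stimulated by CITCO; nearly all actives have a fitted effect of over 40% in size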
Conditions: HepG2-CYP2B6-hCAR luciferase, CITCO-stimulated, 24 h; series mostly up to 92.4 µM; activity, negative = inhibition: at the top concentration
Outline: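 Cell line: HepG2 double-stable for hCAR and CYP2B6-2.2kb reporter. Agonist: CITCO, 50 nM final. Compounds: 15 concentrations, 24 h, 37 C. Detection: ONE-Glo luminescence.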

Structure (SMILES) | activity, negative = inhibition | Potency
C/C(=C(\CCOP(=O)(O)O)SC(=O)c1ccccc1)N(C=O)Cc1cnc(C)nc1N | -18% [at 8.39 µM] | 
CC1=CC=C(C(C)C)CC1 | 2.69% | 
CCC(C)O (stereo not given) | -3.54% | 
C=C1C(=C/C=C2\CCC[C@]3(C)[C@@H]([C@H](C)/C=C/[C@@H](O)C4CC4)CC[C@@H]23)C[C@@H](O)C[C@@H]1O | 189% [at 42.5 µM] | 
COC(=O)c1ccc(I)cc1S(=O)(=O)NC(=O)Nc1nc(C)nc(OC)n1 | 0.298% | 
Brc1c2ccccc2cc2ccccc12 | 185% | 
CC(=O)NO | 26.6% [at 42.5 µM] | 
CCCC(=O)Nc1ccc(O)c(C(C)=O)c1 | 51.8% [at 42.5 µM] | 
CCCCC(=O)OCC(=O)[C@H]1[C@H](C)C[C@H]2[C@@H]3C[C@H](F)C4=CC(=O)C=C[C@]4(C)[C@@]3(F)[C@@H](O)C[C@@]21C | -5.64% [at 42.5 µM] | 
CCN(CC)c1ccc(C(=C2C=CC(=[N+](CC)CC)C=C2)c2cc(S(=O)(=O)O)ccc2S(=O)(=O)[O-])cc1 |  | 11.9 µM (active)
Brc1c2ccccc2c(Br)c2ccccc12 | 22.1% [at 8.39 µM] | 
CC1(c2ccccc2)OC(C(=O)O)=CC1=O (stereo not given) | 3.61% [at 42.5 µM] | 
CN(C)c1ccc(/C=C/c2ccc([N+](=O)[O-])cc2)cc1 | 47.3% [at 8.39 µM] | 
Cc1cccc(Nc2ccccc2)c1 | 33.2% | 
CCCn1cnc2c1c(=O)n(CCCCC(C)=O)c(=O)n2C | 1.2% [at 42.5 µM] | 
CCCCCCc1ccc(-c2ccc(C#N)cc2)cc1 | 25.1% | 
C#Cc1cccc(Nc2ncnc3cc(OCCOC)c(OCCOC)cc23)c1 | 385% [at 42.5 µM] | 
C[C@H]1C[C@H]2[C@@H]3CCC4=CC(=O)C=C[C@]4(C)[C@@]3(Cl)[C@@H](O)C[C@]2(C)[C@@]1(O)C(=O)CO | 16.3% [at 42.5 µM] | 
NCCCN1CCOCC1 | 15.6% | 
C#CCN(C)CCCOc1ccc(Cl)cc1Cl | 242% [at 42.5 µM] | 
COc1cc(C(=O)OCCCN2CCCN(CCCOC(=O)c3cc(OC)c(OC)c(OC)c3)CC2)cc(OC)c1OC | 13.5% [at 42.5 µM] | 
CCCCCCCCCCCCN1CCCCCC1=O | 95.4% | 
COc1cc(Cl)ccc1Oc1ccc(Cl)cc1Cl | 113% | 
C=CC(=O)OCCOCCOCCOCCOC(=O)C=C |  | 61.4 µM (active)
OC(CN1CCC(Cc2ccc(F)cc2)CC1)c1ccc(Cl)cc1 (stereo not given) |  | 23.7 µM (active)
Nc1ncn([C@H]2C[C@H](O)[C@@H](CO)O2)c(=O)n1 | -16.5% [at 42.5 µM] | 
CCCCC(CC)COC(=O)CCCCCCCCC(=O)OCC(CC)CCCC (stereo not given) | -4.09% | 
CCN(CC)c1ccc2c(-c3ccccc3C(=O)O)c3ccc(=[N+](CC)CC)cc-3oc2c1 | 130% | 
CCCCCCOC(=O)NC(=N)c1ccc(NCc2nc3cc(C(=O)N(CCC(=O)OCC)c4ccccn4)ccc3n2C)cc1 | 31.4% [at 42.5 µM] | 

Target: Nuclear receptor subfamily 1 group I member 3 (Homo sapiens) (UniProt Q14994)
Test: qHTS assay to identify small molecule agonists of the constitutive androstane receptor (CAR) signaling pathway (AID 1224839); also: nearly all actives have a fitted effect of over 15% in size
Conditions: HepG2 hCAR CYP2B6-luciferase, agonist mode, 24 h; series mostly up to 42.5 µM; activation: at the top concentration
Outline: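 A 15-concentration quantitative screen uses HepG2 cells co-transfected stably with human CAR and CYP2B6-2.2kb reporter. Treatment lasts 24 h with 0.75 uM PK11195 final present; ONE-Glo luminescence is the signal.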

Structure (SMILES) | activation | Potency
CC1=CC=C(C(C)C)CC1 | 1.75% [at 92.4 µM] | 
CCC(C)O (stereo not given) | -0.815% [at 92.4 µM] | 
COC(=O)c1ccc(I)cc1S(=O)(=O)NC(=O)Nc1nc(C)nc(OC)n1 | 5.61% [at 92.4 µM] | 
Brc1c2ccccc2cc2ccccc12 |  | 55 µM (active)
CC(=O)NO | 1.64% | 
CCCC(=O)Nc1ccc(O)c(C(C)=O)c1 | 4.64% | 
CCCCC(=O)OCC(=O)[C@H]1[C@H](C)C[C@H]2[C@@H]3C[C@H](F)C4=CC(=O)C=C[C@]4(C)[C@@]3(F)[C@@H](O)C[C@@]21C | -2.84% | 
CCN(CC)c1ccc(C(=C2C=CC(=[N+](CC)CC)C=C2)c2cc(S(=O)(=O)O)ccc2S(=O)(=O)[O-])cc1 | -14% | 
O=[N+]([O-])c1cccc(S(=O)(=O)O)c1 | -8.19% [at 92.4 µM] | 
Brc1c2ccccc2c(Br)c2ccccc12 | 11.6% [at 8.39 µM] | 
CN(C)c1ccc(/C=C/c2ccc([N+](=O)[O-])cc2)cc1 |  | 0.872 µM (active)
CCCn1cnc2c1c(=O)n(CCCCC(C)=O)c(=O)n2C | -0.0361% | 
C#Cc1cccc(Nc2ncnc3cc(OCCOC)c(OCCOC)cc23)c1 |  | 7.5 µM (active)
C[C@H]1C[C@H]2[C@@H]3CCC4=CC(=O)C=C[C@]4(C)[C@@]3(Cl)[C@@H](O)C[C@]2(C)[C@@]1(O)C(=O)CO | 1.3% | 
NCCCN1CCOCC1 | 0.366% [at 92.4 µM] | 
C#CCN(C)CCCOc1ccc(Cl)cc1Cl |  | 26.6 µM (active)
CCCCCCCCCCCCN1CCCCCC1=O |  | 61.1 µM (active)
COc1cc(Cl)ccc1Oc1ccc(Cl)cc1Cl |  | 29.8 µM (active)
C=CC(=O)OCCOCCOCCOCCOC(=O)C=C |  | inactive
OC(CN1CCC(Cc2ccc(F)cc2)CC1)c1ccc(Cl)cc1 (stereo not given) | -11.3% | 
Nc1ncn([C@H]2C[C@H](O)[C@@H](CO)O2)c(=O)n1 | -8.47% | 
CCCCC(CC)COC(=O)CCCCCCCCC(=O)OCC(CC)CCCC (stereo not given) | 2.47% [at 92.4 µM] | 
